Reference: PubChem BioAssay (NCATS)
Records with an inconclusive call do not appear. Calls of active or inactive are those of the source. Unless noted, the call rests on the fitted dose curve.

How the values were obtained:
[1] = qHTS for Inhibitors of the Functional Ribonucleoprotein Complex (vRNP) of Lassa (LASV) Arenavirus: LASV Primary Screen - GLuc reporter signal (AID 1347082; calls by dose curve; tested in HEK293 reporter line; further: nearly all actives have a fitted effect of over 60% in size; on activity change, negative = inhibition: series mostly up to about 57 µM)
[2] = qHTS for Inhibitors of the Functional Ribonucleoprotein Complex (vRNP) of Lassa (LASV) Arenavirus: Viability assay - alamar blue signal for LASV Primary Screen (AID 1347083; calls by dose curve; tested in HEK293 reporter line; further: nearly all actives have a fitted effect of over 80% in size; on activity change, negative = reduced viability: series mostly up to about 57 µM)
[3] = qHTS for Inhibitors of the Functional Ribonucleoprotein Complex (vRNP) of Lymphocytic Choriomeningitis Arenaviruses (LCMV): Viability assay - alamar blue signal for LCMV Primary Screen (AID 1347085; calls by dose curve; tested in HEK293 reporter line; further: nearly all actives have a fitted effect of over 80% in size; on activity change, negative = lower viability: series mostly up to about 57 µM)
[4] = biological target: Nucleoprotein (Lymphocytic choriomeningitis virus (strain Armstrong)) (UniProt P09992); assay: qHTS for Inhibitors of the Functional Ribonucleoprotein Complex (vRNP) of Lymphocytic Choriomeningitis Arenaviruses (LCMV): LCMV Primary Screen - GLuc reporter signal (AID 1347086); further: nearly all actives have a fitted effect of over 70% in size; on activity change, negative = inhibition: series mostly up to about 57 µM
Chain of Nucleoprotein (Lymphocytic choriomeningitis virus (strain Armstrong)) (P09992 whole entry, looked up): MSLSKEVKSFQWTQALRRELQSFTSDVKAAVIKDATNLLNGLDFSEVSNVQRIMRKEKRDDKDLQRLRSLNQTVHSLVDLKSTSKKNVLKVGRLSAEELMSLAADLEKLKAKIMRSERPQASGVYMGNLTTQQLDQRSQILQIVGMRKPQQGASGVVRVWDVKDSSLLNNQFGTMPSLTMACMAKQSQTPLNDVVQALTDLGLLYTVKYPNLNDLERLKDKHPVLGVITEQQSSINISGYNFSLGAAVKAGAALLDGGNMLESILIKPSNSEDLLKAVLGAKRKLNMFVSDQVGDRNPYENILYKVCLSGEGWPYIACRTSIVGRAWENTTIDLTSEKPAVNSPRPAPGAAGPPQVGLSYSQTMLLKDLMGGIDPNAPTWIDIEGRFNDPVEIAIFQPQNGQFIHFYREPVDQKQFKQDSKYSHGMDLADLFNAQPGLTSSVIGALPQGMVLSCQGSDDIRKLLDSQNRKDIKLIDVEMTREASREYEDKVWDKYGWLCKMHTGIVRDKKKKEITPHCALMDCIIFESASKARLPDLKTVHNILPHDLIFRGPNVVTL
On the % scale 0 is the no-effect control and ±100 the full control effect; potency means the concentration at half of the fitted maximal effect.

COC(/C=C(\C)CCC=C(C)C)OC
inactive: Potency [1] | Potency [2] | Potency [3] | Potency [4]

CCCC1CCCC(=O)O1 (stereo not given)
inactive: Potency [1] | Potency [2] | Potency [3] | Potency [4]

COC(=O)N1c2ccccc2C23[C@@H]4CN5CCC[C@]6(CCC12C(O)(C6)C4=O)[C@H]53
inactive: Potency [1] | Potency [2] | Potency [3] | Potency [4]

COc1cc(C)cc(C(=O)O)c1C1=C(O)c2cccc(O)c2C(=O)C1=O
inactive: Potency [1] | Potency [2] | Potency [3] | Potency [4]

C[C@]12C=CC(=O)N[C@@H]1CC[C@H]1[C@H]3CC[C@@H](C(=O)Nc4cc(C(F)(F)F)ccc4C(F)(F)F)[C@@]3(C)CC[C@@H]12
inactive: Potency [1] | Potency [2] | Potency [3] | Potency [4]

CC(C)CC[C@@H](O)[C@](C)(O)C1CC[C@@]2(O)C3=CC(=O)[C@@H]4C[C@@H](O)[C@@H](O)C[C@]4(C)C3CC[C@]12C (stereo not given in full)
inactive: Potency [1] | Potency [2] | Potency [3] | Potency [4]

CC(=O)OC[C@]12CCC(C)=C[C@H]1O[C@@H]1[C@H](O)[C@@H](OC(C)=O)[C@@]2(C)[C@]12CO2
inactive: Potency [1] | Potency [2] | Potency [3] | Potency [4]

CCCCCCC[C@@H](C/C=C/CCC(=O)N(C)C/C(=C/Cl)C/C(=C\C(=O)N1CC(OC)=CC1=O)OC)OC
inactive: Potency [1] | Potency [2] | Potency [3] | Potency [4]

CC(C)CCOC(=O)c1ccccc1
inactive: Potency [1] | Potency [2] | Potency [3] | Potency [4]

O=C(O)[C@@H]1Cc2c([nH]c3ccccc23)C2CCC(=O)N21 (stereo not given in full)
inactive: Potency [1] | Potency [2] | Potency [3] | Potency [4]

COc1ccc(CCC(N)=O)cc1OC
inactive: Potency [1] | Potency [2] | Potency [3] | Potency [4]

COc1cc(/C=C/C(=O)OC[C@H]2O[C@H](OC3(CO)OC(CO)C(O)C3O)[C@H](O)[C@@H](O)[C@@H]2O)ccc1O (stereo not given in full)
inactive: Potency [1] | Potency [2] | Potency [3] | Potency [4]

COc1ccc([C@@H]2CC(=O)c3c(O)cc(O[C@@H]4O[C@H](CO)[C@@H](O)[C@H](O)[C@H]4O[C@@H]4O[C@@H](C)[C@H](O)[C@@H](O)[C@H]4O)cc3O2)cc1
inactive: Potency [1] | Potency [2] | Potency [3] | Potency [4]

COc1ccc(COC(C)=O)cc1
inactive: Potency [1] | Potency [2] | Potency [3] | Potency [4]

O=C(NC[C@H](O)c1ccccc1)c1ccccc1
inactive: Potency [1] | Potency [2] | Potency [3] | Potency [4]

O=C1O/C(=C\c2ccc(O)cc2)C(O)=C1c1ccc(O)cc1
inactive: Potency [1] | Potency [2] | Potency [3] | Potency [4]

CCN1C[C@]2(C)CCC(OC)[C@@]34C5C[C@@H]6CC[C@@](O)(C5C(=O)O6)[C@@H](C(O)C23)[C@@H]14 (stereo not given in full)
inactive: Potency [1] | Potency [2] | Potency [3] | Potency [4]

CC[C@H](C)/C=C(C)/C=C/C(=O)Cc1cc(O)c(C)c(O)c1C=O
inactive: Potency [1] | Potency [2] | Potency [3] | Potency [4]

C[C@]12CCC(=O)C=C1[C@@H]1CC1[C@H]1[C@H]3[C@@H]4C[C@H]4[C@@]4(CCC(=O)O4)[C@@]3(C)CC[C@H]12 (stereo not given in full)
inactive: Potency [1] | Potency [2] | Potency [3] | Potency [4]

COc1ccc(C[C@@H](C)[C@@H](C)Cc2ccc(OC)c(OC)c2)cc1OC
active: Potency [1] 21.7 µM | Potency [2] 6.11 µM | Potency [3] 12.2 µM | Potency [4] 24.3 µM

CS(C)(=O)=O
inactive: Potency [1] | Potency [2] | Potency [3] | Potency [4]

O=c1c(O)c(-c2ccccc2)oc2cc(O)cc(O)c12
inactive: Potency [1] | Potency [2] | Potency [3] | Potency [4]

CC(C)(O)[C@@H]1Cc2c(ccc3ccc(=O)oc23)O1
inactive: Potency [1] | Potency [2] | Potency [3] | Potency [4]

O=C(O)CCCCCCCCCC(=O)O
inactive: Potency [1] | Potency [2] | Potency [3] | Potency [4]

CC(C)CCC[C@@H](C)[C@@H]1CC[C@H]2C3=CC=C4CC(O)CC[C@]4(C)[C@H]3CC[C@@]21C (stereo not given in full)
inactive: Potency [1] | Potency [2] | Potency [3] | Potency [4]

OC[C@H]1O[C@@H](O[C@H]2[C@@H](O)[C@@](O)(CO)O[C@@H]2CO)[C@H](O)[C@@H](O)[C@@H]1O
inactive: Potency [1] | Potency [2] | Potency [3] | Potency [4]

O=C(CCCCO)CCCCCCCC[C@H]1N[C@H](CO)[C@H](O)[C@@H]1O[C@@H]1O[C@H](CO)[C@@H](O)[C@H](O)[C@H]1O
inactive: Potency [1] | Potency [2] | Potency [3] | Potency [4]

c1csc(-c2ccc(-c3cccs3)s2)c1
inactive: Potency [1] | Potency [2] | Potency [3] | Potency [4]

CC(C)(O)c1ccc2c(c1)CCC1C(C)(C(=O)O)CCCC21C (stereo not given)
inactive: Potency [1] | Potency [2] | Potency [3] | Potency [4]

Cn1c2ccccc2c2c3c(c4c5ccccc5n(CCC#N)c4c21)CNC3=O
active: Potency [1] 8.63 µM | Potency [2] 0.485 µM | Potency [3] 3.85 µM | Potency [4] 6.11 µM

Cc1cc(O)c2c(c1O)C(=O)C(O)=C(O)C2=O
inactive: Potency [1] | Potency [2] | Potency [3] | Potency [4]

O=C(OCC#CCSc1nnc(-c2cccc3ccccc23)o1)c1cc2ccccc2s1
inactive: Potency [1] | Potency [2] | Potency [3] | Potency [4]

COc1ccc2c(c1)CC1c3c(cc4c(c3-2)OCO4)CC[N+]1(C)[O-] (stereo not given)
inactive: Potency [1] | Potency [2] | Potency [3] | Potency [4]

C=C1C[C@@]23CC4C5[C@@]6(C)C[C@H](O)C[C@@]57C2[C@H](O)[C@@H]1[C@H](O)[C@H]3[C@H]7N4C6
inactive: Potency [1] | Potency [2] | Potency [3] | Potency [4]

CCC(=O)OCCC(C)CCC=C(C)C (stereo not given)
inactive: Potency [1] | Potency [2] | Potency [3] | Potency [4]

S=C(NCc1ccccc1)NCc1ccccc1
inactive: Potency [1] | Potency [2] | Potency [3] | Potency [4]

ClC1=C(Cl)[C@]2(Cl)[C@@H]3[C@@H](Cl)[C@H]4O[C@H]4[C@@H]3C1(Cl)C2(Cl)Cl
inactive: Potency [1] | Potency [2] | Potency [3] | Potency [4]

C[C@H]([C@@H](N)C(=O)N[C@@H](C(=O)O)[C@@H]1O[C@H](n2ccc(=O)[nH]c2=O)[C@@H](O)[C@H]1O)[C@@H](O)c1ccc(O)cn1
inactive: Potency [1] | Potency [2] | Potency [3] | Potency [4]

CNc1ncnc2c1ncn2[C@@H]1O[C@H](CO)C(O)[C@H]1O (stereo not given in full)
inactive: Potency [1] | Potency [2] | Potency [3] | Potency [4]

N#CC(=C(N)Sc1ccc(N)cc1)c1ccccc1C(F)(F)F
inactive: Potency [1] | Potency [2] | Potency [3] | Potency [4]

CCCCC/C=C\C[C@@H]1O[C@H]1C(O)/C=C\C/C=C\CCCC(=O)O (stereo not given in full)
inactive: activity change, negative = inhibition [1] 2.65% [at 0.757 µM] | activity change, negative = reduced viability [2] 5.76% [at 0.757 µM] | activity change, negative = lower viability [3] 11% [at 0.757 µM] | activity change, negative = inhibition [4] 17.5% [at 0.757 µM]

CCCCCc1cccc(=O)o1
inactive: Potency [1] | Potency [2] | Potency [3] | Potency [4]

COc1ccc2c(Oc3ccc(NC(=O)c4c(C)n(CC(C)(C)O)n(-c5ccccc5)c4=O)nc3)ccnc2c1
inactive: Potency [1] | Potency [2] | Potency [3] | Potency [4]

C=C(C)[C@H]1CC=C(CO)CC1
inactive: Potency [1] | Potency [2] | Potency [3] | Potency [4]

COc1ccc(C2OCC3(O)C(c4ccc(OC)c(OC)c4)OCC23)cc1OC (stereo not given)
inactive: Potency [1] | Potency [2] | Potency [3] | Potency [4]

Cn1c(=O)c2nncnc2n(C)c1=O
inactive: Potency [1] | Potency [2] | Potency [3] | Potency [4]

CCCCC/C=C\C[C@@H]1O[C@H]1/C=C/C(O)C/C=C\CCCC(=O)O (stereo not given in full)
inactive: activity change, negative = inhibition [1] -3.16% [at 0.757 µM] | activity change, negative = reduced viability [2] 11.9% [at 0.757 µM] | activity change, negative = lower viability [3] 4.17% [at 0.757 µM] | activity change, negative = inhibition [4] 7.04% [at 0.757 µM]

C=C(C)C1Cc2cc3ccc(=O)oc3cc2O1 (stereo not given)
inactive: Potency [1] | Potency [2] | Potency [3] | Potency [4]

CCCCOC(=O)C(C)OC(=O)CCC (stereo not given)
inactive: Potency [1] | Potency [2] | Potency [3] | Potency [4]

COc1cc2c(cc1O)[C@@H]1Cc3cc(O)c(OC)cc3[C@H](C2)N1C
inactive: Potency [1] | Potency [2] | Potency [3] | Potency [4]

CCCCCCC[C@@H](C/C=C/CCC(=O)O)OC
inactive: Potency [1] | Potency [2] | Potency [3] | Potency [4]

O=Cc1ccnc2ccccc12
inactive: Potency [1] | Potency [2] | Potency [3] | Potency [4]

OC[C@H]1O[C@@H](O[C@@H]2OC=C[C@H]3[C@H](O)[C@@H]4O[C@]4(CO)[C@@H]23)[C@H](O)[C@@H](O)[C@@H]1O
inactive: Potency [1] | Potency [2] | Potency [3] | Potency [4]

COc1cc2c(c(OC)c1OC)-c1c(cc(OC)c(OC)c1OC)CC(C)C(C)C2 (stereo not given)
inactive: Potency [1] | Potency [2] | Potency [3] | Potency [4]

CN1CCCC1
inactive: Potency [1] | Potency [2] | Potency [3] | Potency [4]

O=C1c2c(O)cc(O)cc2O[C@@]12c1c(cc(O)c3c1O[C@H](c1ccc(O)cc1)[C@@H](O)C3)O[C@@H]2c1ccc(O)cc1
inactive: Potency [1] | Potency [2] | Potency [3] | Potency [4]

CCCCC[C@H](O)/C=C/[C@H]1OC(=O)C[C@H](O)[C@@H]1C/C=C\CCCC(=O)O
inactive: activity change, negative = inhibition [1] 4.7% [at 5.82 µM] | activity change, negative = reduced viability [2] 8.43% [at 5.82 µM] | activity change, negative = lower viability [3] 3.55% [at 5.82 µM] | activity change, negative = inhibition [4] 3.12% [at 5.82 µM]

C#C[C@]1(O)CC[C@@H]2[C@@H]3CCC4=CC(=O)CC[C@@H]4[C@H]3CC[C@@]21CC
inactive: Potency [1] | Potency [2] | Potency [3] | Potency [4]

O=C1CCCCCCCCCCCCCC1
inactive: Potency [1] | Potency [2] | Potency [3] | Potency [4]

COc1c(C)c2c(c(O)c1CC=C(C)CCC(=O)O)C(=O)OC2
active: Potency [1] 6.11 µM | Potency [2] 3.85 µM | Potency [3] 13.7 µM | Potency [4] 7.69 µM
